A selection: hits, their analogues and other compounds. The true share with any hit is near 5.7%.
rCAG binder = binders of r(CAG) RNA repeats, primary screen, biochemical, fluorescence; r(CAG) RNA repeat, TO-PRO-1 dye displacement fluorescence; inhibition, % at 3 µM; hit rate 1.3% among 370,000; AID 651821, 2012;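 active = inhibition above the plate cutoff, the mean of all test compounds on that plate plus 3 SD, cut at about 35% in these data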;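 note: higher means more dye released from RNA so lower well fluorescence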
GRIN3A LBD mod = binders of NR3A ligand-binding domain, primary screen, biophysical, differential scanning fluorimetry, uHTS | Glutamate receptor ionotropic, NMDA 3A (GRIN3A) ligand-binding domain | NR3A LBD differential scanning fluorimetry, Tm shift; 0% = protein alone, 100% = glycine-bound protein | Tm shift relative to glycine control, % at 25 µM | hit rate 2.5% among 340,000;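 active = melting temperature shift of at least 10% of the positive control shift, at one fixed dose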
MPTP inh = mitochondrial permeability transition pore inhibitors, primary screen, biochemical, isolated mouse mitochondria, absorbance | Ca2+ swelling absorbance, 30 min | inhibition, % at 10 µM | hit rate 1.4% among 360,000 | AID 602449, 2012;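 active = inhibition of 50% or more, scaled per plate between neutral and stimulator controls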
Myeloid diff 2 = induction of myeloid progenitor differentiation, primary screen, cell-based, flow cytometry, MLPCN library | ER-HoxA9 myeloid progenitors, lysozyme-GFP differentiation | calls only at 10 µM | hit rate 1% among 360,000 | AID 624256, 2012;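 active = normalized GFP-positive differentiation at or above the plate's own cutoff, the solvent-only control mean plus 3 SD; inconclusive = no clear call, values can overlap the other calls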;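 note: cells exposed to compound for four days before flow analysis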
FAS-TE inh = FAS thioesterase domain inhibitors, primary screen, biochemical, fluorescence intensity, uHTS; Fatty acid synthase (Homo sapiens), P49327; recombinant FAS-TE, OMFH fluorogenic substrate, fluorescence endpoint; inhibition, % at 15 µM; hit rate 0.67% among 360,000;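 active = compounds whose normalised, plate-corrected inhibition of enzyme fluorescence in the single-dose primary screen is 50% or more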
Target sequence (P49327 whole entry, looked up, the tested form may be a part): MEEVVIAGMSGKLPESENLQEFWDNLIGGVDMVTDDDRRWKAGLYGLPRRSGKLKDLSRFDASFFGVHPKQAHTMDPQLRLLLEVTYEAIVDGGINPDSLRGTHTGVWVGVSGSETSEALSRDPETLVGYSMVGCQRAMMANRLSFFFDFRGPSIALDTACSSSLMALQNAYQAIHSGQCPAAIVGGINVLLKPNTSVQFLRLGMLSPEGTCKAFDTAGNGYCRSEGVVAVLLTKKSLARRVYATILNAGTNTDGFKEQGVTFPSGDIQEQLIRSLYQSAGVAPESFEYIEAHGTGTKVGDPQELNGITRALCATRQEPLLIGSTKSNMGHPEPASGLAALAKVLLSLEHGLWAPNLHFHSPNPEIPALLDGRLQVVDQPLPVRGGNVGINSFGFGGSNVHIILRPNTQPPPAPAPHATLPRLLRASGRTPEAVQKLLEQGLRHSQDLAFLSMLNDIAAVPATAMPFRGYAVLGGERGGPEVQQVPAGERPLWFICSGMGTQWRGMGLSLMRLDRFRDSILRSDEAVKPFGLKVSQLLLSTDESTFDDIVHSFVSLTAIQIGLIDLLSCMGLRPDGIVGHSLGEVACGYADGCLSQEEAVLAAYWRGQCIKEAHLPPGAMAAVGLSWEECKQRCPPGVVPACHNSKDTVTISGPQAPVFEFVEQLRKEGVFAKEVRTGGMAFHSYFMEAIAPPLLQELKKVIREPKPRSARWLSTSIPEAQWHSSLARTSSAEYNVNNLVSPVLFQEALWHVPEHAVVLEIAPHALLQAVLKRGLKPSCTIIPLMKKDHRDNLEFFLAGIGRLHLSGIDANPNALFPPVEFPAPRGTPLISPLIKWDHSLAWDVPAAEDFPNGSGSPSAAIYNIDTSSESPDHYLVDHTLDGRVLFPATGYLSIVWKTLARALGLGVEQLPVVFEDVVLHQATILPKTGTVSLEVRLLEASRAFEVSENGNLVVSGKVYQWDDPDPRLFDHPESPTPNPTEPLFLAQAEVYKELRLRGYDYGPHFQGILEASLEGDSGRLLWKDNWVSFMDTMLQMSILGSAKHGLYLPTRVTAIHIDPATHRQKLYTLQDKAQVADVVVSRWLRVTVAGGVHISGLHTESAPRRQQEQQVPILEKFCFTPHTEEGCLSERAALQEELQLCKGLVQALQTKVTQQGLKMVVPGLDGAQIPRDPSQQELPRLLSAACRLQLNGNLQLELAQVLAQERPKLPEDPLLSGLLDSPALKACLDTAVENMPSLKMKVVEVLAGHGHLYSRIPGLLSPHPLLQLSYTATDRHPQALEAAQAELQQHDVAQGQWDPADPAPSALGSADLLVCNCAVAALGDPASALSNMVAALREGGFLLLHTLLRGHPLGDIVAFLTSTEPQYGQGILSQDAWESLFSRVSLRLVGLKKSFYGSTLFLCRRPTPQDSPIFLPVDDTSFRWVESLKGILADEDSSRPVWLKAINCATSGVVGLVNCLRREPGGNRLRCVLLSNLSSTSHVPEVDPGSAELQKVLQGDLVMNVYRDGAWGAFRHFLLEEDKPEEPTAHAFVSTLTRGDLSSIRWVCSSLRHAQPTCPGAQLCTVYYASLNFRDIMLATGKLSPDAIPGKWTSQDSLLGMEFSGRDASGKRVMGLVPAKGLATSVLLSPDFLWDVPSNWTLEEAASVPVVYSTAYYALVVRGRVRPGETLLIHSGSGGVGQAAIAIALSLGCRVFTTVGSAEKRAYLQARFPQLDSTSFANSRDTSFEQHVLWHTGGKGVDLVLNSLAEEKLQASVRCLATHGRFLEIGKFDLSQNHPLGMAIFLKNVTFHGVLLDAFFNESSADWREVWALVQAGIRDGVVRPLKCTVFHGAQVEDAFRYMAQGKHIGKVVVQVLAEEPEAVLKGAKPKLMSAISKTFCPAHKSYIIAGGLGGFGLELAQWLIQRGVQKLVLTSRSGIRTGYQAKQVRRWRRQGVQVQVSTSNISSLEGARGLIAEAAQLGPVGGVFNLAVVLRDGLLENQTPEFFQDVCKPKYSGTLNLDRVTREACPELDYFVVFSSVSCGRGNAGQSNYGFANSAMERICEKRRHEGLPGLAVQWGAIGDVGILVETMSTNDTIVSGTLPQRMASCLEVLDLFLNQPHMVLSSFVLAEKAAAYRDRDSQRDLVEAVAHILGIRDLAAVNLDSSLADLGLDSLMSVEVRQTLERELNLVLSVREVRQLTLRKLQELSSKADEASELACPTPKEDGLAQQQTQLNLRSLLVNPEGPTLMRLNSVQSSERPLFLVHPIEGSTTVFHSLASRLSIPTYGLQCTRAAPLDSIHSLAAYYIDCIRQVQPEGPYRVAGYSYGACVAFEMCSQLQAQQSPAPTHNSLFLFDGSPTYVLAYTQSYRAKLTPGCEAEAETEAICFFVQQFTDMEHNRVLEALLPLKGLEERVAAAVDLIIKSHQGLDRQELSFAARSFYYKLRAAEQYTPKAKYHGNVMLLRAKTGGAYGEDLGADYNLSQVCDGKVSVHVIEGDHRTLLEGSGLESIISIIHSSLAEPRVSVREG
Myeloid diff CP1 = inducers of myeloid progenitor differentiation, confirmation, cell-based, GFP/Mac1 flow cytometry, cherry pick 01. shares compounds with Myeloid diff 2. ER-HoxA9 myeloid progenitors, GFP/Mac1 double-positive flow. calls only. hit rate 2% among 2,300;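 active = share of green or green-and-red cells above 9 and 9% in run 1 or 4 and 3% in run 2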
GFP autofluor = compound fluorescence in myeloid differentiation counter-screen | hit rate 7.4% among 2,300 | shares compounds with Myeloid diff 2 | fluorescence response, % (concentration not given with the values) | ER-HoxA9 myeloid progenitors, no estrogen, GFP autofluorescence flow cytometry; vehicle wells 0%, positive control 100%;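 active = over 5% cells positive for green fluorescent reporter, or over 2% positive for both it and APC stain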
A number is an active result; . = inactive; ? = inconclusive; / = not tested or not shown; + = active, no number.

SMILES	rCAG binder	GRIN3A LBD mod	MPTP inh	Myeloid diff 2	FAS-TE inh	Myeloid diff CP1	GFP autofluor
Fc1ccc(-c2csc(Nc3ccccn3)n2)cc1	.	.	.	.	.	/	/
COc1ccc(/C=C2/SC(=S)NC2=O)cc1OCc1ccccc1	.	.	.	/	.	/	/
C=C(c1cn(C(C)=O)c2ccccc12)c1cn(C(C)=O)c2ccccc12	.	.	.	.	.	.	.
CCOc1cc(C)c(S(=O)(=O)Nc2ccc(Cl)cn2)cc1C	.	.	.	.	.	.	.
COc1cccc(C(=O)Nc2ncc3c(n2)CC(c2ccc(OC)cc2OC)CC3=O)c1 (centres undefined)	.	.	.	.	.	.	.
COc1ccc(CCn2c(C)cc(C(=O)CN3C(=O)C(=O)N(Cc4ccco4)C3=O)c2C)cc1	.	.	.	+	.	.	.
Cc1ccc(NC(=O)c2ccc([N+](=O)[O-])s2)cc1S(=O)(=O)N1CCOCC1	.	.	.	+	.	.	.
C#CCOCCOCCOCCNc1nc(N2CCOCC2)nc(N2CCN(C(=O)[C@H]([C@@H](C)CC)n3cc(CCCCN)nn3)CC2)n1	.	.	.	+	.	.	.
CCc1nc(Nc2ccc(F)cc2)c2oc3ccccc3c2n1	.	.	.	.	.	/	/
C#CCNC(=O)C[C@@H]1C[C@@]2(C(=O)OCC)CCCC=C2N(CCC2=CCCCC2)C1=O	.	/	.	.	/	/	/
O=C(Cn1cnc2ccccc2c1=O)N1CCN(Cc2ccc(F)cc2)CC1	.	/	/	/	/	/	/
O=C(O)/C=C/c1ccc(S(=O)(=O)NCc2ccco2)cc1	.	.	.	.	.	/	/
CCOC(=O)CNC(=O)CSc1nnc(-c2cccs2)o1	.	/	/	/	/	/	/
O=C(OCc1cn(Cc2ccccc2F)nn1)N1CCCC1	.	/	/	/	/	/	/
CCc1cn(C2CC(O)C(CO)O2)c(=O)[nH]c1=O (centres undefined)	.	.	.	+	.	.	.
CCOc1ccc(N=c2scc(-c3ccc(OC)cc3)n2CCO)cc1	.	.	.	.	.	.	.
Cc1ccc(C(=O)/C=C/c2ccc(-c3ccccc3[N+](=O)[O-])o2)cc1	.	.	.	/	.	.	.
CCCCCCCCCCCC(=O)NC(C(=O)OCC)C(O)c1cccc([N+](=O)[O-])c1 (centres undefined)	.	.	.	.	.	/	/
CCCCN1CN2Cc3cc(F)ccc3C2CS1(=O)=O (centres undefined)	.	/	/	/	/	/	/
N#C/C(=C\Nc1ccc2cn[nH]c2c1)c1nc(-c2ccc(Cl)cc2)cs1	.	.	.	+	.	+	.
N#CCCN1CCN(S(=O)(=O)c2ccc(C#N)cc2)CC1	.	.	.	.	.	.	.
N=c1oc2ccccc2cc1C(=O)Nc1ccccc1	.	.	.	.	.	/	/
COc1ccccc1C(=O)N/C(=C\c1cn(C)c2ccccc12)C(=O)NCCN1CCOCC1	.	/	.	.	.	/	/
Cn1nnnc1Sc1c(Cl)cccc1[N+](=O)[O-]	.	.	.	.	.	/	/
CCc1ccc(-c2nc(NC(=O)c3ccc(OCC(=O)Nc4ccc(F)cc4)c(OC)c3)sc2C)cc1	.	.	.	.	.	/	/
SMILES	rCAG binder	GRIN3A LBD mod	MPTP inh	Myeloid diff 2	FAS-TE inh	Myeloid diff CP1	GFP autofluor
CCOC(=O)CCNC(=O)c1ccc2nc(C3CCCCC3)oc2c1	.	.	.	.	.	/	/
CN(Cc1ccccc1)C(=O)CN1CCN(S(=O)(=O)c2ccc(Cl)c(Cl)c2)CC1	.	.	.	.	.	/	/
CN1CCN(c2nc(-c3ccccc3O)nc3ccccc23)CC1	.	/	.	.	.	/	/
O=C1[C@H](c2ccccc2)[C@@H](c2ccncc2)N1c1ccncc1	.	/	/	/	/	/	/
Cc1cc(C)n2c(SCC(O)=C(C#N)c3nc4ccccc4[nH]3)nnc2n1	.	.	.	.	.	/	/
N#CC1c2ccccc2-c2ccccc2N1C(=O)c1ccccc1 (centres undefined)	.	/	.	.	.	/	/
Cc1cccc(NC(=S)NCC23C=CC(O2)C2C(=O)N(c4ccc(Cl)cc4)C(=O)C23)c1 (centres undefined)	.	12	.	+	.	.	.
O=c1c2ccccc2nc(/C=C/c2ccccc2)n1CCCO	.	.	.	.	.	/	/
Cc1cc2oc(C(=O)Nc3c(C)n(C)n(-c4ccccc4)c3=O)c(C)c2cc1C	.	.	.	.	.	.	.
O=C(O)CC1Sc2nnc(COc3ccc(Cl)cc3)n2N=C1c1ccccc1 (centres undefined)	.	.	.	.	.	/	/
O=C(Nc1oc2ccccc2c(=O)c1-c1ccc(Cl)cc1)c1ccco1	.	.	.	?	.	/	/
COC(=O)c1cc2c(c3c4cc(OC)ccc4n(C(=O)c4ccccc4)c13)C(=O)N(Cc1ccco1)C2	.	/	/	/	/	/	/
CCOC(=O)[C@]12CCCCC/C=C\1N(CCc1ccc(Cl)cc1)C(=O)[C@H]2CC(=O)NCCc1ccccc1OC	.	/	/	/	/	/	/
C=CCNc1cccc2c1S(=O)(=O)N[C@H](CC(C)C)CO2	.	/	/	/	/	/	/
COc1ccc(-c2csc(C(O)c3ccc(F)c(F)c3)n2)cn1 (centres undefined)	.	/	.	+	.	.	.
CC(C)(C)OC(=O)NCCc1nnc(SCc2ccccc2Cl)o1	.	.	.	.	.	.	.
O=C(CN1C(=O)C2CCCCC2C1=O)N1CCN(c2ccc(F)cc2)CC1 (centres undefined)	.	.	.	+	.	.	.
O=C(NCCc1ccccc1)C(=O)NCC1CCCN1S(=O)(=O)c1ccccc1 (centres undefined)	.	.	.	+	.	.	.
Cc1cccc(Cn2c(=O)n(-c3ccc(CC(=O)NCc4ccco4)cc3)c(=O)c3sccc32)c1	.	.	.	.	.	.	.
O=C(N/N=C/c1ccc(Cl)cc1)c1ccc2nc[nH]c2c1	.	/	.	.	.	/	/
COc1ccc(-c2nn3c(-c4cccc(C)c4)nnc3s2)cc1OC	.	.	.	.	.	.	.
CCS(=O)(=O)Nc1ccc(-c2cc(-c3ccccc3)c3cc(C)ccc3n2)cc1	.	10	.	.	.	.	.
CCc1ccc(/C=C/c2c[nH]c3ccccc23)[n+](CC)c1	.	.	.	+	.	.	7.0
CC(=O)Nc1ccc(S(=O)(=O)NC2CC(=O)N(c3ccc(C)cc3)C2)cc1 (centres undefined)	.	.	.	.	.	/	/
O=S1(=O)c2ccc(Br)cc2OC[C@H](Cc2ccccc2)N1Cc1cn(Cc2ccc(C(F)(F)F)cc2)nn1	.	/	/	/	/	/	/

Screens deposited in PubChem BioAssay by several laboratories.
